Rows were chosen to be rich in hits. Some 4.1% of all compounds tested hit in one or more screens of this group.
Jurkat NFkB inh: inhibitors of induced NF-kB luciferase reporter, primary screen, TCR NF-kB activation inhibitor project, cell-based, luminescence, uHTS | Jurkat, PMA/ionomycin-induced NF-kB luciferase reporter | inhibition, % at 4 µM | 330,000 compounds, 0.53% hits; in the data active means inhibition above about 50%
aSyn UTR inh: MLPCN primary screen, SNCA 5' untranslated region | 300,000 compounds, 0.82% hits | inhibition, % (tested at 7.5 µM) | alpha-synuclein 5'UTR reporter, inhibitor activity; in the data active means inhibition above about 60%;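 further: H4 neuroglioblastoma cells stably carrying SNCA 5'UTR luciferase fusion; 0% = DMSO wells and 100% = positive control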
Mdm2 MdmX PPI: inhibitors of human Mdm2-MdmX association, primary screen, cell-based, luminescence, split luciferase, SaOS-2, uHTS; AID 485346, 2010; inhibition, % at 8 µM; Protein Mdm4 (Homo sapiens) + E3 ubiquitin-protein ligase Mdm2 (Homo sapiens), …; SaOS-2 split-luciferase Mdm2/MdmX complementation; 330,000 compounds, 3% hits;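 active means inhibition of at least 50% at 8 µM in the primary screen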
697 NFkB inh: inhibitors of PMA/ionomycin-induced NF-kB reporter, 697 cells, primary screen, B-cell NF-kB inhibitor project, cell-based, luminescence, uHTS. 697 B-cell NF-kB luciferase reporter, 16 h. inhibition, % at 4 µM. 330,000 compounds, 0.33% hits. AID 435022, 2010; in the data active means inhibition above about 35%
KLF5 inh: KLF5 expression inhibitors, primary screen, DLD-1 cells, luminescence; DLD-1 KLF5 promoter-luciferase reporter; inhibition, % at 5 µM; 290,000 compounds, 0.23% hits;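 active means inhibition above a per-plate limit of that plate's mean compound inhibition plus 3 SD, cut at about 60% in these data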;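 further: 0% = DMSO wells and 100% = LY294002 at 200 µM; higher means less KLF5 promoter-driven luciferase light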
Gli-Sufu block: Gli-Sufu pathway antagonists, primary screen, luciferase luminescence, Sufu-KO-LIGHT cells, uHTS | Sufu-KO-LIGHT fibroblasts, Gli luciferase reporter luminescence | inhibition, % at 5 µM | 340,000 compounds, 0.74% hits | AID 588413, 2011;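 active means inhibition above about 55%, limit read from the data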;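 further: 0% = DMSO-treated cells and 100% = wells with medium but no cells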
Jurkat NFkB conf: PMA/ionomycin-induced NF-kB reporter inhibitors, Jurkat retest, confirmation, T-cell NF-kB inhibitor project, cell-based, luminescence, single concentration; inhibition, % at 4 µM; AID 435020, 2010; Jurkat NF-kB luciferase, 16 h; 2,700 compounds, 27% hits; shares compounds with Jurkat NFkB inh;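 active means inhibition reaching about 45% at 4 µM in either replicate, limit read from the data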;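 further: plate controls were PMA/ionomycin stimulated DMSO wells for no effect and unstimulated DMSO wells for full effect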
* hit, by the source's call.

For Cn1ncc(N=Cc2c(O)ccc3ccccc23)c1C(=O)N1CCOCC1 the results were Jurkat NFkB inh 8.4, aSyn UTR inh -10.8, Mdm2 MdmX PPI -4.5, 697 NFkB inh 25.4, KLF5 inh -9.3 and Gli-Sufu block 4.5.
Cc1cc(C)n(-c2nc3c(c(=O)[nH]c(=O)n3C)n2CC(O)COc2ccc(Cl)cc2Cl)n1 (stereo not given) was read as Jurkat NFkB inh 50.6*, aSyn UTR inh 73.2*, Mdm2 MdmX PPI 45.5, 697 NFkB inh -31.1, KLF5 inh -18.6, Gli-Sufu block 17.2 and Jurkat NFkB conf 46.2.
`O=C(CSc1nnc(SCc2ccccc2)s1)N/N=C/c1ccc(C(=O)O)cc1` gave Jurkat NFkB inh -9.2, aSyn UTR inh 2.4, Mdm2 MdmX PPI 17.3, 697 NFkB inh 20.2, KLF5 inh -7.0 and Gli-Sufu block 0.9.
`Cc1ccccc1NC(=O)CCCN1C(=O)C2CC=CCC2C1=O` (stereo not given) gave Jurkat NFkB inh -13.9, aSyn UTR inh 2.2, Mdm2 MdmX PPI 18.2, 697 NFkB inh 17.2, KLF5 inh -10.7 and Gli-Sufu block -5.0.
Screening O=C(O)Cc1ccc2sc(-c3ccccc3)nc2c1 returned Jurkat NFkB inh -13.2, aSyn UTR inh -15.5, Mdm2 MdmX PPI -8.7, 697 NFkB inh -16.3, KLF5 inh -5.5 and Gli-Sufu block 0.8.
Screening CCOC(=O)[C@H]1[C@H]2COc3ccc(OC)cc3[C@@H]2N2C(=O)CN(C)C(=O)[C@@]12C returned Jurkat NFkB inh -4.3, Mdm2 MdmX PPI 8.5, 697 NFkB inh 5.6 and Gli-Sufu block -6.8.
`CS(=O)(=O)N1CCC(C(=O)NCc2ccc(Cl)cc2)CC1` gave Jurkat NFkB inh 8.9, aSyn UTR inh 4.8, Mdm2 MdmX PPI 26.6, 697 NFkB inh 23.2, KLF5 inh -3.3 and Gli-Sufu block 0.8.
For COc1ccc2c(c1)[nH]c1c(N3CCN(Cc4ccc5c(c4)OCO5)CC3)ncnc12 the results were Jurkat NFkB inh 52.5*, aSyn UTR inh 5.0, Mdm2 MdmX PPI 25.0, 697 NFkB inh -5.1, KLF5 inh -27.0, Gli-Sufu block 51.5 and Jurkat NFkB conf 58.0*.
`CC(=O)c1cccc(NC(=O)N2CCC(NC(=O)c3ccco3)CC2)c1` gave Jurkat NFkB inh 5.5, aSyn UTR inh -1.5, Mdm2 MdmX PPI -13.9, 697 NFkB inh -3.6, KLF5 inh -18.3 and Gli-Sufu block 10.6.
`O=C(Nc1cccc(S(=O)(=O)N2CCCC2)c1)c1ccc(Cl)nc1` gave Jurkat NFkB inh 63.3*, Mdm2 MdmX PPI 47.8, 697 NFkB inh -39.5, Gli-Sufu block -2.1 and Jurkat NFkB conf 31.9.
`CN(C)CC(C)(C)CNS(=O)(=O)CC12CCC(CC1=O)C2(C)C` (stereo not given) gave Jurkat NFkB inh -4.7, aSyn UTR inh 7.2, Mdm2 MdmX PPI -13.1, 697 NFkB inh 5.9, KLF5 inh -23.0 and Gli-Sufu block 3.0.
For Cc1cccc(C)c1NC(=O)CNC(=O)CCC(=O)c1cccs1 the results were Jurkat NFkB inh -0.6, aSyn UTR inh -14.6, Mdm2 MdmX PPI 21.0, 697 NFkB inh 10.2, KLF5 inh 2.5 and Gli-Sufu block -3.6.
`Cc1cc(C(=O)Nc2cccc(C(=O)O)c2)oc1C` gave Jurkat NFkB inh 56.0*, aSyn UTR inh 87.4*, Mdm2 MdmX PPI 0.9, 697 NFkB inh -5.8, KLF5 inh -1.9, Gli-Sufu block -83.5 and Jurkat NFkB conf 5.3.
Screening CSc1cccc(NC(=O)C(C)NS(=O)(=O)c2ccc(F)cc2)c1 (stereo not given) returned Jurkat NFkB inh -10.2, Mdm2 MdmX PPI 5.8, 697 NFkB inh 5.1, KLF5 inh -24.6 and Gli-Sufu block -1.7.
`Nn1c(SCC(=O)Nc2cc(S(=O)(=O)N3CCOCC3)ccc2Cl)nnc1-c1cccnc1` gave Jurkat NFkB inh 8.2, aSyn UTR inh 13.7, Mdm2 MdmX PPI -14.3, 697 NFkB inh 11.2, KLF5 inh -21.1 and Gli-Sufu block 2.1.
Screening O=C(Nc1nc2ccccc2[nH]1)c1cccc(Cl)c1 returned Jurkat NFkB inh -159.8, aSyn UTR inh -151.1, Mdm2 MdmX PPI -171.3, 697 NFkB inh -235.3, KLF5 inh -185.4, Gli-Sufu block -81.9 and Jurkat NFkB conf -122.6.
COc1ccc(/C=C(/NC(=O)c2ccccc2)C(=O)N2CCOCC2)cc1OC was read as Jurkat NFkB inh -7.8, aSyn UTR inh 6.6, Mdm2 MdmX PPI 8.6, 697 NFkB inh 12.0, KLF5 inh 7.3 and Gli-Sufu block 26.3.
`CC(C)c1ccc(NC(=O)C2CSC3(C)CCC(=O)N23)cc1` (stereo not given) gave Jurkat NFkB inh -7.6, aSyn UTR inh 10.8, Mdm2 MdmX PPI 8.3, 697 NFkB inh 10.8, KLF5 inh -12.5 and Gli-Sufu block -11.5.
COc1ccccc1NC(=O)Nc1ccccc1N1CCOCC1 was read as Jurkat NFkB inh 2.7, aSyn UTR inh -0.8, Mdm2 MdmX PPI -19.3, 697 NFkB inh -0.2, KLF5 inh -0.2 and Gli-Sufu block 6.2.
`CCOC(=O)C1=C(C)NC2=C(C(=O)CC(c3cccs3)C2)C1c1cccs1` (stereo not given) gave Jurkat NFkB inh 59.6*, aSyn UTR inh -19.4, Mdm2 MdmX PPI 44.9, 697 NFkB inh -28.4, KLF5 inh 6.0, Gli-Sufu block 0.3 and Jurkat NFkB conf 5.0.
CCOc1cc(/C=N/Nc2cccc(C(=O)O)c2)ccc1OC(=O)c1ccccc1 was read as Jurkat NFkB inh 57.6*, aSyn UTR inh 97.5*, Mdm2 MdmX PPI -16.2, 697 NFkB inh -20.0, KLF5 inh -52.9, Gli-Sufu block -173.6 and Jurkat NFkB conf -20.5.
`CSc1nc(Cl)c(C#N)c(-c2ccc(C)cc2)n1` gave Jurkat NFkB inh 6.8, aSyn UTR inh 18.9, Mdm2 MdmX PPI 10.8, 697 NFkB inh 25.1, KLF5 inh -21.0 and Gli-Sufu block 1.3.
Screening CC(C)NC(=O)Nc1ccc2c(c1)C(=O)N([C@H](C)CO)C[C@H](C)[C@@H](CN(C)C(=O)Nc1ccc3c(c1)OCO3)O2 returned Jurkat NFkB inh 0.3, Mdm2 MdmX PPI -10.2, 697 NFkB inh -2.2 and Gli-Sufu block -7.0.
COc1cc(NC(=O)c2ccc(F)cc2)ccc1NC(=O)c1cc2ccccc2o1 was read as Jurkat NFkB inh 10.4, aSyn UTR inh 3.9, Mdm2 MdmX PPI 18.9, 697 NFkB inh -13.2, KLF5 inh -16.9 and Gli-Sufu block -2.5.
Cc1ccc(CNc2ccc3c(c2)nc(C)n3C)cc1 was read as Jurkat NFkB inh -156.0, aSyn UTR inh -64.0, Mdm2 MdmX PPI -68.5, 697 NFkB inh -200.9, KLF5 inh -151.1, Gli-Sufu block -47.9 and Jurkat NFkB conf -59.2.
